From ChEMBL document CHEMBL4513216, “Probing the Open Global Health Chemical Diversity Library for Multistage-Active Starting Points for Next-Generation Antimalarials” (ACS Infect Dis, 2020)
In all, about 69,000 compounds went through this assay and about 8,600 (12%) showed an effect of 50% or more. The sample as a whole holds a higher share of strong results than the screen did.

system: Plasmodium berghei; assay: Screen against P. berghei liver stage (PbLuc), transformed with Luciferase, at 10uM; assay type: functional, HepG2; conditions: tested at 10 uM

| SMILES | INHIBITION |
| --- | --- |
| CN1C(=O)CC(c2ccccc2)C12CCN(CC1CCOCC1)CC2 (stereo not drawn) | -7.28% |
| Cc1cc(NCCCNS(C)(=O)=O)nc2ccccc12 | 62% |
| O=C(c1ccccn1)N1CCCC2(CCN(c3ccsc3)C2=O)C1 (stereo not drawn) | 35.6% |
| Cc1ncn(CCNC(=O)Nc2ccccc2)c(=O)c1C | -10.6% |
| CC1CCN(CC(O)CNc2ccccn2)CC1 (stereo not drawn) | 1.62% |
| COc1ccc(C(=O)N(c2ccc(OC)c(F)c2)C(C)C)cn1 | 75.2% |
| CCN(C)Cc1cccc(CNC(=O)NCCc2ccccn2)c1 | 51% |
| CC(=O)Nc1nc2c(s1)CN(CC(=O)Nc1ccc(C)c(Cl)c1)CC2 | 24.2% |
| NC(=O)c1cncc(N2CCN(Cc3cccc4nsnc34)CC2)n1 | -47.8% |
| Cc1cc(C2CCCN(CCC(=O)N3CCc4ccccc43)C2)n[nH]1 (stereo not drawn) | 1.04% |
| CCOc1ccc(N2CCCN=C2NC(=O)c2cccc(OC)c2)cc1 | 54.9% |
| CCN(CC)S(=O)(=O)NC1CCN(c2ccc(OC)cc2)CC1 | 12.8% |
| O=C(NC1CC1)c1cccc(Oc2ccc3nncn3n2)c1 | -34.4% |
| Cc1nn(Cn2ccc(C(=O)N3CCCC3)n2)c(C)c1Cl | 7.92% |
| CN1CCN([C@@H]2CCN(CC3=Cc4cc(Cl)ccc4OC3)C[C@H]2O)CC1 | 62.4% |
| CS(=O)(=O)c1snnc1C1CCN(Cc2cccnc2)CC1 | 48.6% |
| O=C(c1cc(C2CC2)n[nH]1)N1C[C@H]2CC[C@](O)(c3ccccc3F)[C@H]2C1 | -16.56% |
| Cn1cc(CN2CCC(c3cc(COc4cccc(Cl)c4)[nH]n3)C2)cn1 (stereo not drawn) | 21.955% |
| CN(C)S(=O)(=O)N1C[C@H]2CC[C@@H](C1)N(Cc1ccc3[nH]ccc3c1)C2 | 31.6% |
| CN(Cc1ccc(C#N)cc1)C(=O)c1ccnc(OC2CCC2)c1 | 51.4% |
| Cc1nc(C)c(C(=O)NCCNC(=O)Cc2ccc(F)cc2)s1 | -29.9% |
| CC1c2ncc(CN3CCN(C)CC3)n2CCN1Cc1ccsc1 (stereo not drawn) | 27.3% |

| SMILES | INHIBITION |
| --- | --- |
| CC(C)CN1CCS(=O)(=O)[C@@H]2CCN(S(=O)(=O)C3CC3)CC[C@@H]21 | 12.1% |
| Cc1[nH]c2ccc(CNc3cc(C#N)ccn3)cc2c1C | 16.9% |
| COCCN1C[C@@H](C)[C@@]2(COCCN(C(=O)c3cccs3)C2)C1 | 20.1% |
| CSCc1cccc(S(=O)(=O)N2CCCCCC2)c1 | 2.69% |
| O=C(Cn1nc2c(cc1=O)CSCC2)N[C@@H](Cc1ccccc1)C(=O)O | -5.51% |
| Cc1ccccc1C(C#N)NC(=O)CCCOc1cccnc1 (stereo not drawn) | 31.2% |
| CC(C(=O)Nc1ccon1)n1ccc(C(F)(F)F)n1 (stereo not drawn) | 15.1% |
| CC(C)N1CCc2nnc(COc3cncnc3)n2CC1 | -2.25% |
| COCCN1C[C@@H]2[C@@H](OC)CCN(Cc3cccs3)[C@@H]2C1 | 16.8% |
| O=C(COC1CCCC1)NCCc1noc(-c2ccccn2)n1 | -13.1% |
| COCc1nc(CN2CCN(c3ccc(OC)cc3)C(=O)C2C)no1 (stereo not drawn) | 11% |
| c1cncc(CN2CCC3(CC2)CC(c2cccnc2)CO3)c1 (stereo not drawn) | -35% |
| Cc1cc(C)c2c(N3CCN(Cc4ncccc4C)CC3)ncnc2n1 | 58.1% |
| Cc1nc(CN(C)C2CCN(CCCc3ccccc3)C2)no1 (stereo not drawn) | -61.4% |
| Cc1ncc2c(n1)CN(C=C1NN=C(c3occc3C)O1)CC2 | 47.6% |
| COc1ccccc1-c1nccnc1C1CCN(C(C)=O)CC1 | 10% |
| O=C(c1ccncc1)N1C[C@@H]2OCCN(CCN3CCCC3)[C@@H]2C1 | 32.2% |
| N#Cc1cccnc1NCc1ccc(S(=O)(=O)NCC2CCCO2)cc1 (stereo not drawn) | 55.6% |
| O=C(C1CC1)N1CC2(CCNCC2)C1 | -1.12% |
| CC(CN1CCCC1=O)NC(=O)c1ccc(-c2ccco2)[nH]c1=O (stereo not drawn) | 16.6% |
| Fc1cc(CN2CCOC3(CCOCC3)C2)ccc1OC(F)F | 86.7% |
| CCn1c(C2CCCNC2)nn(Cc2ccc(C(=O)NC)o2)c1=O (stereo not drawn) | 38.5% |

| SMILES | INHIBITION |
| --- | --- |
| CN(CC1CCOC1)c1ccc(Br)cn1 (stereo not drawn) | 44.2% |
| O=C(N[C@@H]1CN(Cc2ccc(F)c(F)c2)C[C@H]1O)c1cscn1 | 2.6% |
| CC(NC(=O)NCc1cccnc1N(C)C)c1ccc(F)cc1 (stereo not drawn) | -12.1% |
| CCS(=O)(=O)N1CC[C@]2(C[C@@H](OCC3CC3)CO2)C1 | 15.1% |
| CCc1ccc(CN2CCC3(CC2)NC(=O)CC3c2ccncc2)o1 (stereo not drawn) | 21.6% |
| COCCC(=O)N1C[C@@H]2CC[C@H]1CN(C1Cc3ccccc3C1)C2 | -20.6% |
| CN(C)[C@@H]1CCN(S(=O)(=O)c2cn(C)cn2)[C@H]1Cc1cccnc1 | 33% |
| Fc1ccc(CN2CCCC(c3nccnc3-n3ccnc3)C2)cc1 (stereo not drawn) | 6.32% |
| O=C(NCc1ccccc1)[C@H]1C[C@H]2CN(C(=O)NC3CCCC3)C[C@@H]1O2 | 7.65% |
| Fc1cccc(-c2cccc(N3CCC(NC4CCCOC4)CC3)c2)c1 (stereo not drawn) | 46.5% |
| COc1ccc(N2CCN(C(=O)COc3nccc(C)n3)CC2)cc1 | 36.8% |
| COc1ccc(NC(=O)NCCCn2nc3ccccn3c2=O)cc1 | 16.8% |
| CC(C)(C)C(=O)Nc1cnn(-c2ccccc2S(C)(=O)=O)c1 | -0.125% |
| c1ccc(Cn2cc3c(n2)C(CNCC2CCOCC2)OCC3)nc1 (stereo not drawn) | -7.7% |
| Cn1ccnc1CN1CCC2(CCCN2c2ncccn2)CC1 | 21.7% |
| CCN1CCN(C)C(=O)C12CCN(Cc1ccsc1)CC2 | -9.74% |
| O=C1CN(Cc2nnc(-c3ccc(Br)cc3)o2)CCN1 | 10.8% |
| CS(=O)(=O)CCC(=O)NC1(c2cccc(C(F)(F)F)c2)CCC1 | 65.6% |
| Cc1cc(C(=O)N2CC[C@@H]3CN(S(C)(=O)=O)CCO[C@@H]3C2)c(C)o1 | 37% |
| CCCN(CCc1ccccn1)C(=O)CCc1cnn(C)c1 | 65.2% |
| COc1ccccc1CN(CC1CCCO1)C(=O)c1csnn1 (stereo not drawn) | 18.4% |
| COCCCN1Cc2cccc(NC(=O)c3cc(F)cc(F)c3)c2C1 | 45.7% |

| SMILES | INHIBITION |
| --- | --- |
| COc1ccc(C(=O)N2CC[C@@]3(O)CCCC[C@H]3C2)cc1OC | 44.3% |
| Cc1ccc(C(=O)NCC(C)Cn2cccn2)c(=O)[nH]1 (stereo not drawn) | 58.5% |
| CC1COCCN1C(=O)Cc1cc(Cl)c2c(c1)OCCCO2 (stereo not drawn) | 0.348% |
| Cc1ccc(CN2CCC3(CC2)C(=O)N(CCO)CCN3C)o1 | 18.6% |
| Cc1nc(O)cc(CN2CC=C(c3cnn(C(C)(C)C)c3)CC2)n1 | -33.2% |
| O=C(Cn1nc2c(cc1=O)CCCC2)N[C@@H](C(=O)O)c1ccccc1 | -19% |
| Cn1ccnc1CN1CCC2(CCC(=O)N2CCN2CCCC2)CC1 | 35.2% |
| COc1ccccc1NC(=O)NCC(O)c1ccc(F)cc1F (stereo not drawn) | 12.7% |
| Cc1nc(NC(=O)NCc2cccnc2NCCN(C)C)sc1C | 37.7% |
| Cc1cc(C)n(CC2CCCCN2C(=O)c2ccc3c(c2)OCO3)n1 (stereo not drawn) | 5.97% |
| Cc1cnc(N2CCC3(CC2)COCCN(C(C)C)C3)nc1 | 12.2% |
| CC(C)Oc1ccc2c(NC(=O)CNC(N)=O)nn(CC(F)(F)F)c2c1 | 29.7% |
| CCCc1nnc(N2CCC3(CC2)CC(=O)NC(=O)C3)o1 | -10.2% |
| O=C(CCc1cc2n(n1)CCCNC2)NCCCSC1CCCCC1 | 40.3% |
| Cc1ncnc2c1CCN(C(=O)c1cccnc1)CC2 | -2.17% |
| CCc1nc(NC(=O)Cc2csc(-c3nnc[nH]3)n2)sc1C | 55.4% |
| N#CCSCCCN1CCN(C(=O)c2ccccc2F)CC1 | 69.7% |
| Cc1oc(-c2ccco2)nc1CN1CCc2cnc(C(C)C)nc2C1 | 21.9% |
| Cn1c(C2CC2)nc2cc(NC(=O)C3CC=CC3)ccc21 | -22.4% |
| Cc1ccc(F)cc1S(=O)(=O)NCc1cccc(C(=O)N2CCCC2)c1 | -77.1% |
| O=C(CN1CCCC1Cn1cncn1)Nc1ccc(Cl)cn1 (stereo not drawn) | 80% |
| CN(CCCOc1ccccc1Cl)C(=O)CN1C(=O)CCNC1=O | -44.2% |

| SMILES | INHIBITION |
| --- | --- |
| COCCNC(=O)C1CN(Cc2cccc(C)n2)Cc2ccnn2C1 (stereo not drawn) | 7.77% |
| OCC1(CCOc2ccccc2)CCCN(c2ccc(Cl)cn2)C1 (stereo not drawn) | 83.3% |
| COc1ccnc(N2CCN(C(=O)COCC(F)(F)F)CC2)n1 | -2.725% |
| O=C1NCCN1C1CCN(CCOc2cccc3ccccc23)CC1 | 69.1% |
| CCN1CC2(CCC1=O)CCN(CCOc1ccc(F)cc1)CC2 | 10.1% |
| O=C(C1CCC1)N1CCCC(c2cccc(-n3ccnc3)n2)C1 (stereo not drawn) | 29.3% |
| CC(C)(NC(=O)Cc1ccccc1F)C(=O)O | -16% |
| O=C(c1ccnnc1)N1C[C@@H]2COC[C@]2(COCC2CC2)C1 | 46.2% |
| CS(=O)(=O)N1C[C@@H](F)[C@@H](OCc2nc3ccccc3o2)C1 | 41.1% |
| Cc1ccc(S(C)(=O)=O)cc1NCC(=O)NCCC1=CCCCC1 | -50.7% |
| CCOc1cccc(C(=O)N2CCC(c3n[nH]c(C4CC4)n3)CC2)c1 | 11.2% |
| N#Cc1ccc(C(=O)N2CCC(Oc3ccc(C#N)cn3)CC2)cc1 | 32.2% |
| COc1ccc(-c2nnc(SC(C)C(=O)NC(C)(C)C)[nH]2)c(OC)c1 (stereo not drawn) | 82.5% |
| CCOC(=O)[C@H]1[C@@H](O)C(=O)N(C)C12CCN(C(=O)OC)CC2 | 29.8% |
| COc1ccc(C[C@H]2CNCC[C@@H]2OCC2CC2)cc1 | -51.6% |
| O=C(c1c2c(N3CCCC3)ncnc2n2ccccc12)N1CCCC1 | 47.4% |
| Cn1nccc1C(=O)N1CCC(c2ncc(Cl)cc2S(C)(=O)=O)CC1 | 30.4% |
| COC(=O)CC(c1cccnc1)c1oc(C)cc(=O)c1O (stereo not drawn) | -14.8% |
| CCOc1cc(C)nc(N2CCN(C(=O)Cn3cc(C)cn3)CC2)n1 | -83.4% |
| COc1cccc(NC(=O)N2CC[C@@H]3CN(C)S(=O)(=O)[C@@H]3CC2)c1 | 55.4% |
